From PubChem
Sampled rows, rich in hits. Any-hit rate of the full collection: about 9.6%.
PostGolgi yeast: phenotypic screen on post-Golgi transport, primary screen; post-Golgi transport phenotypic cell assay; inhibition, % at 10 µM; actives 0.9% (n = 98,000); AID 739, 2007;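 further: yeast cells grown in 1536-well plates; yeast grown about 18 h at 30C before absorbance read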
hDAT+cocaine: changed hDAT dopamine uptake under cocaine IC80, either direction, primary screen, cocaine antagonist project, cell-based, LLC-PK1 hDAT, [14C]-dopamine uptake, MLSMR. B-score at 10 µM. actives 1.3% (n = 110,000). LLC-PK1 hDAT cells, [14C]-dopamine uptake with cocaine IC80; actives deviate in either direction;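 active means Z score or B-score, a plate-position-corrected score, falls beyond the plate's 99.7% confidence bounds, in either direction; inactive means both scores lie inside the 99.7% bounds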;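 further: scored against the spread of the other compound wells on the same plate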
PostGolgi ctrl: growth inhibition of yeast control strain, primary screen, counter-screen for post-Golgi transport modulator project; efflux-deficient yeast background strain, growth absorbance A615, 16 h; inhibition, % at 10 µM; actives 5% (n = 98,000); AID 738, 2007
PLAP activator: PLAP enzyme activators, biochemical, luminescence, HTS. Alkaline phosphatase, placental type (Homo sapiens), P05187. purified PLAP enzyme, luminescent substrate read-out; stronger effect = higher value. AID 696, 2007. activation fold at 20 µM. actives 1.2% (n = 96,000); in the data active means activation fold above about 2
Target sequence (P05187 whole entry, looked up): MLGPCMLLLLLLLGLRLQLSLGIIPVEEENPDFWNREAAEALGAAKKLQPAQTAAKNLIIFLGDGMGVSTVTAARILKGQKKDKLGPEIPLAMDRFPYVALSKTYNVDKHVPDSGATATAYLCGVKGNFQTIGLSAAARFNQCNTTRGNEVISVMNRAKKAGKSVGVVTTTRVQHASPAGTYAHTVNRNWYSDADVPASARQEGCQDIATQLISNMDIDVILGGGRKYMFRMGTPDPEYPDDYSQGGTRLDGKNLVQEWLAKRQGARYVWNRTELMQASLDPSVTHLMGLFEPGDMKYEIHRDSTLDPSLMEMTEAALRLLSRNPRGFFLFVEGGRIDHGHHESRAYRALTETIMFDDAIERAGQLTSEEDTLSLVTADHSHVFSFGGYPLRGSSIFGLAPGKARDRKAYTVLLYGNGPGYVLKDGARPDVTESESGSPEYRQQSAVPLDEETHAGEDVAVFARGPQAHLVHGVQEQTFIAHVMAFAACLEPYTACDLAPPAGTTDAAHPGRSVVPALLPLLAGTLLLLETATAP
Cav32 inh: Cav3.2 calcium influx blockers – cell-based, Fluo-4 calcium fluorescence, FDSS, MLSMR library, primary screen; Voltage-dependent T-type calcium channel subunit alpha-1H (Homo sapiens), O95180; Cav3.2-expressing cells; stronger effect = lower value; B-score at 10 µM; actives 4% (n = 100,000); AID 449739, 2010;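 active means single-dose well whose peak fluorescence ratio is a statistical outlier from its plate by either plate-standardised score or position-corrected B-score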
Starred values were filed as active, the others as inactive; x = not tested or not shown. Unless noted, no stated cut-off is given here; in the data, active means inhibition above about 30%; inactive means the rest.

SMILES	PostGolgi yeast	hDAT+cocaine	PostGolgi ctrl	PLAP activator	Cav32 inh
COc1ccc(-c2[nH]ncc2-c2ccc3c(c2)OCCO3)c(O)c1	12.8	0.873	2.9	2.1*	0.361
CC(C)N(Cc1nc(-c2ccccc2)no1)C(=O)C(C)(C)C	-6.5	0.0208	12.5	1	-1.3
CN(Cc1ccccc1)c1oc(COc2ccccc2F)nc1C#N	-5.1	0.517	15.7	0.8	-4.53*
Cc1nc(-c2cccc(NC(=O)c3cccs3)c2)cs1	x	3.22*	x	x	-0.259
CC(O)c1c(OCc2ccccc2)ncnc1OCc1ccccc1 (stereo not given)	3.5	1.79	19.5	1.1	-5.11*
Cc1ccc(C(=O)Nc2ccccc2C(=O)NCc2ccco2)cc1S(=O)(=O)N1CCCCC1	1.6	2.15	97.0*	x	-2.16
O=S(=O)(NC1CCc2ccccc21)c1ccc(S(=O)(=O)N2CCCC2)cc1 (stereo not given)	7.4	-0.493	17.8	1.1	-0.267
CC(C)(C)OC(=O)NCCc1nnc(SCc2ccc(Cl)cc2Cl)o1	-1.1	-0.66	18.1	1.3	-5.2*
Cc1ccsc1C(=O)OCc1csc(-c2ccccc2)n1	5.3	-0.42	5.7	0.5	-0.82
COc1ccc2c(c1)c(=O)oc1cc(OCC(=O)NC3CCCCC3)ccc12	80.8*	-0.101	93.1*	0.9	0.166
Cc1ccc(C(=O)Nc2nc(C(C)(C)C)cs2)s1	11.1	0.361	13.8	0.8	-4.76
COC(=O)c1c(-c2ccccc2)csc1N	2.8	0.0514	7.9	1.1	-0.376
O=S(Cc1ccc(Cl)cc1)CC(O)COc1ccc(Cl)cc1 (stereo not given)	-0.5	-0.534	8.3	1	-2.02
COc1cc(C(=O)Nc2ccc(S(=O)(=O)N3CCc4ccccc43)cc2)cc(OC)c1OC	0.2	1.4	4.2	1.6	-5.29*
Nc1nc(SCC(=O)C23CC4CC(CC(C4)C2)C3)n[nH]1	0.9	-0.0883	12.3	2.1*	-1.27
Cc1ccc(C(=O)NC(=S)Nc2ccc(S(=O)(=O)N3CCN(C)CC3)cc2)cc1	3.9	x	-0.3	1.1	x
Cn1ccnc1SCC(=O)NC12CC3CC(CC(C3)C1)C2	1.6	-0.18	3.1	0.9	-1.91
Cc1nn(C)c(C)c1/C=N/N=C1\CCC2C3CCc4cc(O)ccc4C3CCC12C (stereo not given)	-1.6	x	2.2	1.7	x
Cc1ccccc1CN1CCN(CC(=O)NCc2ccccc2)C1=O	2.0	-1.17	24.3	1.2	0.785
Cn1c(=O)c2c(nc(CN3CCN(C(=O)c4ccco4)CC3)n2CCc2ccccc2)n(C)c1=O	6.8	0.935	20.2	1.4	1.5
O=C(O)c1ccc(COc2c(F)c(F)c(F)c(F)c2F)o1	1.8	-0.0318	9.1	x	1.96
O=C(Nc1ccc(Cc2ccncc2)cc1)C1CCC(N2C(=O)C3C4C=CC(C4)C3C2=O)CC1 (stereo not given)	-5.2	0.161	0.3	2.1*	0.0619
CC(C)Cn1c(N)c(C(=O)COC(=O)c2cc(-c3ccccc3)nc3ccccc23)c(=O)n(C)c1=O	x	2.47*	x	x	-1.18
Cc1ccc(CN2CCN(CC(=O)NCc3ccc(Cl)cc3)C2=O)cc1	-5.7	0.385	5.5	0.9	-3.97*
CCN=C1SC(C(=O)Nc2ccccc2)CC(=O)N1CC (stereo not given)	3.0	0.956	8.1	0.8	-0.134
SMILES	PostGolgi yeast	hDAT+cocaine	PostGolgi ctrl	PLAP activator	Cav32 inh
CC(CCc1ccco1)NC(=O)Nc1cccc(F)c1 (stereo not given)	27.9	-2.59*	5.2	1.3	-0.663
N#Cc1c(N2CCCCC2)nc(N)c2c(N)nc3c(c12)CC(c1ccccc1)O3 (stereo not given)	0.2	2.1	53.1*	1.3	-0.828
CCOc1cc2c(cc1C(C)(C)C)NC(=O)CS2	2.4	0.175	34.6*	1	-0.553
O=C(Nc1cccc(-c2csc(-c3ccccc3)n2)c1)c1cccs1	2.9	1.52	8.6	0.7	-0.796
S=C(NC1CCCCC1)N(CCc1nc2ccccc2[nH]1)C1CCCC1	x	0.0596	x	x	-8.31*
CCOC(=O)Cc1c(C)nc2c(C#N)c[nH]n2c1=O	3.9	-0.806	8.2	1	0.327
CN(C)c1cccc(C(=O)Nc2ccc3nc4n(c(=O)c3c2)CCCCC4)c1	-3.0	0.751	8.0	1.3	-0.846
Cn1c(Cn2nnc(-c3ccccc3)n2)nnc1SCc1ccccc1Cl	-0.2	0.85	16.5	1.1	-2.54
